# From PubChem BioAssay
# This is a sample that favours compounds with a hit; in the whole collection about 1% have one here.
# Plk1 PBD FP: Plk1 (human) PBD binding inhibition; AID 693; P53350; inhibition, %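 (tested at about 20 µM)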; Plk1 PBD phosphopeptide binding, fluorescence polarization; 97,000 tested, 0.13% active; in the data active means inhibition above about 34%, passing the limit was not always enough
# sEH inh: blocks human soluble epoxide hydrolase activity; recombinant human sEH enzymatic activity assay; 91,000 tested, 0.34% active; inhibition, % at 2 µM; AID 707; in the data active means inhibition above about 80%
# Target sequence (P34913 whole entry, looked up): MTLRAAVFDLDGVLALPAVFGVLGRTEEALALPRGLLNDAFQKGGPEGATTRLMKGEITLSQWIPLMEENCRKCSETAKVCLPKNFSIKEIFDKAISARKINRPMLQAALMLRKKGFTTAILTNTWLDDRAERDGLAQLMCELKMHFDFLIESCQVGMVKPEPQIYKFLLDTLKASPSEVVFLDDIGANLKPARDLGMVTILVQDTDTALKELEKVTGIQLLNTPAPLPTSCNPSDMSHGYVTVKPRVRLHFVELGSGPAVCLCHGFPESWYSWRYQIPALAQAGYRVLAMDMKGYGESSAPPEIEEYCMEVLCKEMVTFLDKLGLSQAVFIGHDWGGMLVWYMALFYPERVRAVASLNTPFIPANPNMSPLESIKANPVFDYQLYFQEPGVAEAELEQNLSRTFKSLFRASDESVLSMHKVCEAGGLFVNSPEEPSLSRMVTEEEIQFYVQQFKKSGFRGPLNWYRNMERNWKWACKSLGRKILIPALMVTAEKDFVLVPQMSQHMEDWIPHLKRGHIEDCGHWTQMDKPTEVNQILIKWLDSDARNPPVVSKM
# sEH activator: increases human soluble epoxide hydrolase activity; purified human sEH enzymatic activity, activator screen; activation, % at 2 µM; 91,000 tested, 0.04% active; AID 717; in the data active means activation above about 37%
# EphB4 ephrin blk: antagonists of human EphB4-ephrin-B2 interaction | P54760 | EphB4 LBD / TNYL-RAW-Alexa532 peptide, fluorescence polarization | inhibition, % at 7 µM | 97,000 tested, 0.15% active | AID 720;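 active means inhibition above the screen-wide mean inhibition plus 3 SD, cut at about 15% in these data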;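 further: 0% = DMSO wells and 100% = excess unlabeled TNYL-RAW peptide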
# PLK1 inh: inhibitors of human PLK1 kinase; recombinant PLK1 kinase, TR-FRET peptide phosphorylation; P53350; inhibition, % at 10 µM; 97,000 tested, 0.53% active; AID 619;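 active means inhibition of 50% or more in the single-concentration screen; inactive means inhibition below 50%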;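 further: 0% = DMSO max control and 100% = H-89 dihydrochloride min control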
# * = called active by the depositor; x = no result given.
SMILES,Plk1 PBD FP,sEH inh,sEH activator,EphB4 ephrin blk,PLK1 inh
N#Cc1c(-c2ccco2)cc(-c2cccnc2)nc1N,36,-16,15,0,55*
CN(CC(=O)N1CCN(c2ccccn2)CC1)S(=O)(=O)c1ccccc1,7,-1,4,0,-9
CCCCc1ccc(Nc2ncnc3nc[nH]c23)cc1,11,-5,3,-2,32
COc1ccccc1CNC(=O)c1c(N)n(CCCN2CCOCC2)c2nc3ccccc3nc12,-39,-108,117*,0,-2
CN(/C(=N\S(=O)(=O)c1ccccc1)C(F)(F)F)c1ccccc1,6,-13,14,8,-8
CC(C)=CCCC(C)NC(=O)NC1CCCCC1 (stereo unspecified),-2,91*,-90,1,0
O=C(N/N=C/c1ccncc1)c1cc([N+](=O)[O-])cc([N+](=O)[O-])c1O,-25,9,-11,19*,8
CCn1cc(C(=O)NCc2cccnc2)c(=O)c2cc(F)c(N3CCN(C(=O)c4ccco4)CC3)cc21,-27,-8,6,-4,0
O=C(Cc1ccc(Cl)cc1)Nc1ccc(N2CCN(C(=O)c3ccco3)CC2)c(Cl)c1,4,86*,-86,-8,-9
O=C(O)CCc1nn2c3ccccc3nc2n(CCN2CCCCC2)c1=O,-25,-54,57*,-2,-19
COc1ccc(NC(C)=O)cc1NC(=O)CN1CCN(CC(=O)Nc2ccc(Cl)cc2)CC1,20,7,-7,10,-15
CC(=O)Nc1ccc(N2C(C(C)=O)=NN(c3ccc(Cl)cc3)C2c2sccc2C)cc1 (stereo unspecified),-30,-22,21,17*,-9
COc1ccccc1NC(=O)N1CCN(c2ccccn2)CC1,6,x,x,3,62*
O=C(NCCC1=CCCCC1)C1CCCN(S(=O)(=O)c2ccc(F)cc2)C1 (stereo unspecified),5,71,-71,2,-10
COCCCNS(=O)(=O)c1ccc2c3c(cccc13)C(=O)S2,18,9,-4,3,-11
CCc1c(C)nc2ncnn2c1N1CCC(C(=O)Nc2ccccc2)CC1,-21,51,-52,-1,-4
CC1CCCCN1C(=O)NC12CC3CC(CC(C3)C1)C2 (stereo unspecified),20,87*,-88,-2,7
Oc1c(CN2CCCCC2)cc(COCc2ccccc2)c2cccnc12,-19,-9,8,20*,6
O=C(Nc1cnn(Cc2ccccc2)c1)NC12CC3CC(CC(C3)C1)C2,-4,92*,-92,-8,-4
COc1ccc(S(=O)(=O)Cc2ccc(C(=O)NCc3ccccn3)o2)cc1,3,x,x,1,68*
C/C(=N\NC(=O)Cc1cccn1C)c1cccc2ccccc12,-17,82*,-82,3,-16
CCOc1ccccc1CN1C(=O)c2ccccc2C1C(=O)NC(C)CC (stereo unspecified),-5,13,-12,-13,-3
COc1ccc(Cl)cc1NC(=O)NCCCl,-2,0,3,2,-7
COc1ccc(S(=O)(=O)N(C)CC(=O)N2CCN(Cc3ccccc3)CC2)cc1C,-10,-7,5,6,-11
O=c1[nH]c(CN2CCN(C/C=C/c3ccccc3)CC2)nc2cc(Cl)ccc12,-18,40,-41,-6,69*
SMILES,Plk1 PBD FP,sEH inh,sEH activator,EphB4 ephrin blk,PLK1 inh
CNS(=O)(=O)c1cnccc1N1CCN(c2cccc(C(F)(F)F)c2)CC1,1,1,0,4,-13
O=C(O)C1C2CCC(O2)C1C(=O)Nc1cnn(Cc2ccccc2)c1 (stereo unspecified),2,-9,10,-2,-4
CC1Cc2ccccc2N1C(=O)C1CCCN(S(=O)(=O)c2cccc3cccnc23)C1 (stereo unspecified),22,x,x,-1,55*
CCN(CCNC(=O)Nc1ccc(Cl)cc1)c1ccccc1,-16,86*,-86,2,-7
CCOc1ccc(NC(=O)NCCCN2CCCC2)cc1,27,11,-11,-5,9
COc1ccc(S(=O)(=O)Cc2ccc(C(=O)N3CCN(c4ccccc4F)CC3)o2)cc1,-3,x,x,-2,63*
O=C(Nc1cccc(Cl)c1)c1cnn2cccnc12,18,7,-2,2,60*
CN1CCN(c2nc(-c3ccncc3)nc3ccccc23)CC1,17,1,-1,5,53*
O=C(CCc1nc2ccccc2c(=O)[nH]1)N1CCN(C/C=C/c2ccccc2)CC1,10,-6,4,-9,-6
COCCNC(=O)c1ccc(CS(=O)(=O)c2ccc(OC)cc2)o1,22,-6,6,4,-10
CCOC(=O)c1sc(NC(=O)c2ccccc2)cc1C,9,62,-61,3,-14
CCOC(=O)c1ccc(NC(=O)CCc2nc(-c3ccc(C)cc3)no2)cc1,-3,-3,5,2,64*
COC(=O)C(C(=O)OC)C(C)C(C(=O)OC)C(=O)OC,-15,-13,13,-4,-6
CCCSc1nc(=O)n2cccc(C)c2n1,7,2,-3,-8,-4
CN1C(=O)c2cccc(NC(=O)Cc3ccccc3)c2C1=O,-12,10,-8,0,-4
O=C(c1ccc2c(=O)n(Cc3ccc4c(c3)OCO4)c(=S)[nH]c2c1)N1CCCCC1,26,82*,-82,7,8
Cc1cc(C=O)c(C)n1-c1ccc(N2CCCC2)c([N+](=O)[O-])c1,18,1,-1,0,9
O=C(Nc1cccnc1)C1COc2ccccc2O1 (stereo unspecified),-8,-18,20,16*,-5
COCCCNC(=O)CCCn1c(=O)[nH]c2ccccc2c1=O,-6,0,1,1,4
CC(C)COC(=O)Cn1cnc2ccc(Br)cc2c1=O,1,0,3,-3,13
CCCC(=O)Nc1nc2c(OC)ccc(OC)c2s1,0,x,x,-2,63*
Cn1cnc([N+](=O)[O-])c1Sc1ncccc1N,2,-2,4,2,-15
N#CCCn1cc(C(CC(=O)c2ccc(Br)cc2)C(=O)O)c2ccccc21 (stereo unspecified),-10,x,x,6,56*
O=C(NC12CC3CC(CC(C3)C1)C2)C1CCCN1C(=O)NC1CCCCC1 (stereo unspecified),-32,17,-18,5,3
O=C(c1cc2ccccn2n1)N1CCN(Cc2ccccc2)CC1,-7,7,-3,x,54*
O=C(Nc1ccccc1Cl)N1CCN(c2ccccn2)CC1,-18,8,-7,-4,-14
CC(C)(C)CC(=O)NC(=S)NCCc1ccccc1,14,-7,9,2,-16
Oc1ccc(N2CCN(C(c3ccccn3)c3nnnn3C3CCCC3)CC2)cc1 (stereo unspecified),-19,-2,7,-7,-2
Cc1sc2nc(C)n(/N=C/c3ccccc3)c(=O)c2c1C,5,-42,38*,9,-4
